Source: PubChem BioAssay
ABHD5-PLIN5 inh: inhibitors of human ABHD5-perilipin-5 interaction; Split G. princeps luciferase complementation, luminescence, 4 h; inhibition, % at 4 µM; 0.78% of 360,000 active; AID 602281;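 active = inhibition above the mean inhibition across every tested compound plus 3 SD, cut at about 22% in these data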
Target sequence (Q00G26 whole entry, looked up): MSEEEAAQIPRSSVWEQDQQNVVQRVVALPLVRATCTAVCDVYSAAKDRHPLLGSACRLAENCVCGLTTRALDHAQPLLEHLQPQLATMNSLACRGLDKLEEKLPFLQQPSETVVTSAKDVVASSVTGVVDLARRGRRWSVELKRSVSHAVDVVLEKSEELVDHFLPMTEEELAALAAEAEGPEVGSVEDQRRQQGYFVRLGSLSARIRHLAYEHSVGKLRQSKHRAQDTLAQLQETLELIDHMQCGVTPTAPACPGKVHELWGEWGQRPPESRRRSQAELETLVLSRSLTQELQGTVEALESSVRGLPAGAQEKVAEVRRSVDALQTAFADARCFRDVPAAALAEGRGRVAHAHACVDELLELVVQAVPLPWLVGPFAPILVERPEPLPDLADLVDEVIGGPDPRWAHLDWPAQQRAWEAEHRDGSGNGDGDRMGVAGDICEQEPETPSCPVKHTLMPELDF
Target sequence (Q8WTS1 whole entry, looked up): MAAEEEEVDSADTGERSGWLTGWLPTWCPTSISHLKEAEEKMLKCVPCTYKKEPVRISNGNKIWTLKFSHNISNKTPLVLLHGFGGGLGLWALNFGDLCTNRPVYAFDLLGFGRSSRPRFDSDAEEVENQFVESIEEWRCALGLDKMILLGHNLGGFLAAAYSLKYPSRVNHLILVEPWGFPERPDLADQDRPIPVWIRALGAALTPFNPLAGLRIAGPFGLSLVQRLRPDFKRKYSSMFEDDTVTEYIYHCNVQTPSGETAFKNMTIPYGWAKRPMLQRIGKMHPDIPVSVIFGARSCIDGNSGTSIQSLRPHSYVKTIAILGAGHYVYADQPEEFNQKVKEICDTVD
Platelet DG rel: platelet dense granule release activity | 0.22% of 300,000 active | AID 1663 | human platelet-rich plasma, SFLLRN dense granule ATP release, luminescence | inhibition, %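 (compounds screened at 7.5 µM in platelet-rich plasma)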;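 active = mean replicate score, as percent of positive control, at or above 50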
Rce1 inh: inhibitors of yeast Ras-converting enzyme; AID 2563; calls only; yeast membranes, quenched prenylated peptide cleavage fluorescence; Q03530; 0.27% of 290,000 active;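 active = fall in fluorescence gain of 50% or more versus controls, with final raw signal at or below 3038400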
M18AAP inhibitor: blocks P. falciparum M18 aspartyl aminopeptidase; recombinant PfM18AAP, H-Glu-NHMec fluorogenic cleavage; inhibition, % at 7.35 µM; 1.2% of 290,000 active; AID 1822;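 active = inhibition above the campaign mean inhibition over all tested compounds plus 3 SD, cut at about 28% in these data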
Exocytosis inh: blocks lytic granule exocytosis; TALL-104 LAMP-1 surface exposure, flow cytometry; cells stimulated with thapsigargin and PMA; inhibition, % at 10 µM; 0.66% of 360,000 active; AID 651702;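 active = inhibition above about 55%, limit read from the data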
Granule exo CP1: blocks lytic granule exocytosis; shares compounds with Exocytosis inh; TALL-104 cells, LAMP-1 externalization, flow cytometry; stimulated with PMA plus thapsigargin; inhibition, % at 10 µM; 11% of 1,500 active; in the data active = inhibition above about 60%
Hits are given with their value; n = inactive; x = not tested or not shown. The list is not random: actives were taken first. Their share in the collection is about 2.6%.

SMILES	ABHD5-PLIN5 inh	Platelet DG rel	Rce1 inh	M18AAP inhibitor	Exocytosis inh	Granule exo CP1
O=C(NC1CC1)c1cccc(Nc2ccc(-c3ccc4c(c3)OCCO4)nn2)c1	n	n	n	n	71	n
COc1ccccc1C(=O)Nc1cccc2cccnc12	n	n	x	n	56.1	n
O=C(c1cn(-c2ccccc2)nc1-c1cccs1)N1CCOCC1	n	n	n	n	n	x
COc1ccc(OC)c(N(CC(=O)NCCSCc2ccco2)S(=O)(=O)c2ccccc2)c1	n	n	n	n	85	n
Cc1ccc(NC(=O)CSc2nc(=O)n(Cc3ccncc3)c3c2CCC3)c(C)c1	n	n	n	x	58.6	n
O=C(O)c1cccc(NC(=O)C2CCCO2)c1 (stereo not given)	n	n	n	n	n	x
Cc1ccc(-c2cc(C(=O)Nc3cccc(S(=O)(=O)N(C)C)c3)c3ccccc3n2)o1	n	n	n	n	66	n
COc1ccc(-c2cc3nc4n(c(=O)c3s2)CCC4)cc1	n	n	n	n	n	x
COc1ccc(OC)c(NC(=O)CCc2c[nH]c3ccccc23)c1	n	n	x	n	n	x
Clc1ccccc1OCCCOc1cccc2cccnc12	n	n	n	n	88.0	n
CCN(CC)CCCNC(=S)N1CCN(c2nc(-c3ccccc3)cs2)CC1	n	n	n	n	83	n
CC(C)[C@H](NC(=O)c1ccccc1)C(=O)OCC(=O)N1CCc2ccccc2C1	n	n	n	n	68.3	n
O=C(NCCCN1CCCC1=O)C1CCN(S(=O)(=O)c2cc(C(F)(F)F)ccc2Cl)CC1	n	x	x	x	89.8	n
CN(C)CCn1c(=O)n(Cc2ccco2)c(=O)c2c3c(sc21)CCCCC3	n	n	n	n	n	x
Oc1cccc(/C=N/N(Cc2ccccc2)c2ccccc2)c1	n	n	x	n	n	x
Cn1c(SCCN2CCOCC2)nc2sc3c(c2c1=O)CCCC3	n	n	n	n	n	x
CCCCCC/C(C=O)=C\c1ccccc1	n	x	x	x	n	x
